Growth data for 39 compounds are collected here from PubChem BioAssay (NCI).

This is part of a sample that, as a whole, favours compounds with a hit. Of some 83,000 tested, about 20% had one in any assay.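 How to read the values: 0–100, growth inhibition (40 = 60% inhibited); 0, no net growth; -100 to 0, cell death (-40 = 40% of starting cells died; -100 = all dead).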 Calls of active or inactive are those of the source. How the source made its calls: active means growth percent below 10; inactive means the rest.

The test system of this test is SR leukemia. As to the kind of experiment: NCI-60 one-dose screen, 48 h (100 = growth as untreated, 0 = no growth, -100 = all killed). The following applies: 10 µM unless noted.
For `COc1cc(NC(=O)NCc2ccco2)ccc1-c1ccc(NC(=O)NCc2ccco2)cc1OC`, the growth was 55.6% (inactive).

For `COc1cnc2c(c1)C(=O)c1c-2n(CCCN2CCC(O)CC2)c(=O)c2cc(F)ccc12`, the growth is 0.0108% (active).

As to `CCOC(=O)C1=CCC(n2cc(C)c(=O)[nH]c2=O)O1` (centres undefined), the growth was 94.8% (inactive).

On to `CCSc1nc(Nc2ccc(S(=O)(=O)Nc3ccon3)cc2)c(C#N)c(-c2cccc(Br)c2)n1`, for which the growth is 93.7% (inactive).

With `C[C@H]1O[C@@H](O[C@H]2[C@@H](O)C[C@H](O[C@H]3[C@@H](O)C[C@H](O[C@H]4CC[C@]5(C)C6C[C@@H](O)[C@]7(C)[C@@H](C8=CC(=O)OC8)CC[C@]7(O)C6CC[C@@H]5C4)O[C@@H]3C)O[C@@H]2C)C[C@H](O)[C@@H]1O` (some centres undefined), the growth was -9.87% (active).

On to `Cc1ccc(NC(=O)c2sc3nc4c(cc3c2N)C(=O)CCC4)cc1`, for which the growth is 63.1% (inactive).

On to `COc1ccc(-c2nnc3c4[nH]cnc4ncn23)c(OC)c1`, for which the growth is 15.5% (inactive).

Regarding `Cc1ccc(N/N=C(/C(=O)c2ccc(Cl)cc2)c2nc(C)cc(=O)[nH]2)cc1`, the growth was 84.4% (inactive).

With `Cc1ccc(/C=C/C(=O)c2ccc(F)cc2)s1`, the growth was 10.3% (inactive).

`CNNc1ncnc2c1cnn2-c1ccc(S(N)(=O)=O)cc1`: the growth was 65.6% (inactive).

For `OC(c1cc(-c2cccc(Cl)c2)nc2ccccc12)C1CCCCN1` (centres undefined), the growth was -33.8% (active).

As to `COc1ccc2c(c1)sc1nc(-c3ccc(Br)cc3)cn12`, the growth is 120% (inactive).

Take `COc1ccccc1NC(=O)c1sc2nc3c(cc2c1N)C(=O)CCC3`: the growth is 64% (inactive).

With `N#CC(C#N)C(C#N)C#N`, the growth was 109% (inactive).

For the compound `COc1ccc(C2=NN(C(C)=O)C(c3c(C)nn(-c4ccccc4)c3N3CCOCC3)C2)cc1` (centres undefined), the growth is 90.5% (inactive).

Regarding `CCSc1nc(-c2ccco2)n2nc(-c3ccco3)cc2n1`, the growth is 93% (inactive).

Turning to `O=C(Nc1ccc2c(c1)C(=O)c1ccccc1-2)c1ccccc1`, the growth was 81.7% (inactive).

Regarding `CN(C)c1ccc(-c2nc3ncc(Br)cc3o2)cc1`, the growth was 94.4% (inactive).

In the case of `c1ccc(COc2ccc(Nc3ncnc4c3cnn4-c3ccccc3)cc2)cc1`, the growth was 91.9% (inactive).

On to `Cc1ccccc1NC(=O)N/C(N)=N/c1nc2ccccc2s1`, for which the growth was 8.11% (active).

With `Cc1ccc(C2=NNC(c3sc(Cl)nc3Cl)C2)cc1` (centres undefined), the growth was 3.24% (active).

Turning to `N#Cc1ccccc1C#Cc1ccccc1C#Cc1ccc(OCCCCCCOc2ccc(C#Cc3ccccc3C#Cc3ccccc3C#N)cc2)cc1`, the growth was 113% (inactive).

As for `C=CCN(/C=C/CN(CC=C)CC=C)CC=C`, the growth is 85.3% (inactive).

Consider `C[C@@H]1CN(c2nc3c(cc2F)c(=O)c(C(=O)O)cn3C(C)(C)C)C[C@H](C)N1`, for which the growth was 115% (inactive).

For the compound `CCN(CC)c1ccc(N=C2C=CC(=O)C=C2NC(C)=O)cc1`, the growth was 110% (inactive).

In the case of `COc1ccc(NS(=O)(=O)N2CCCCC2)cc1`, the growth is 95.3% (inactive).

Take `COc1cc(/C=C2\CN(S(=O)(=O)c3ccc(C)cc3)C/C(=C\c3cc(CN4CCOCC4)c(O)c(OC)c3)C2=O)cc(CN2CCOCC2)c1O`: the growth was 4.35% (active).

With `Cc1ccc(C2=Nc3c(ccc4c(C)c(C)c(=O)oc34)OC2)cc1`, the growth was 103% (inactive).

Regarding `NC(=O)c1cc(Cl)ccc1NC(=O)c1ccccc1-c1ccccc1`, the growth is 5.82% (active).

For `CC12CCC3C(=CCc4cc(O)ccc43)C1CCC2=O` (centres undefined), the growth is 97.6% (inactive).

Regarding `CCOC(=O)OCC(=O)[C@@]1(O)CC[C@H]2[C@@H]3CCC4=CC(=O)CC[C@]4(C)[C@H]3[C@@H](O)C[C@@]21C`, the growth was 109% (inactive).

In the case of `O=C1NCCc2c1noc2-c1ccccc1`, the growth was 103% (inactive).

Consider `O=C1C=CC(=O)N1c1ccccc1N1C(=O)C=CC1=O`, for which the growth was 92% (inactive).

Consider `Cc1cnc2nc(-c3ccc(N(C)C)cc3)cn2c1`, for which the growth was 100% (inactive).

In the case of `Cc1n(Cc2ccc3ccccc3c2)c2ccccc2[n+]1Cc1ccc2ccccc2c1`, the growth is -35.5% (active).

`CC1C(=O)NC2=Nc3ccccc3C(=O)NN21` (centres undefined): the growth is 91.3% (inactive).

As to `CC(C)N(Cc1ccccc1)c1c(S)ssc1=S`, the growth is 2.98% (active).

`COc1cc(C2CC(c3ccc(C)cc3)=NN2C=O)ccc1OCCN(C)C` (centres undefined): the growth was 89.2% (inactive).

Take `CCN(CC)CCSc1ncnc2c1cnn2-c1ccc(S(N)(=O)=O)cc1`: the growth is 57% (inactive).
